Laboratory results as given in PubChem BioAssay (Tox21).
“And” between values parts separate entries of the source, which are not always exact repeats. Equal entries are not always repeated. Records with an inconclusive call do not appear. More than one record can exist for a structure, and the calls need not agree. The source made the active and inactive calls. Unless noted, the call rests on the fitted dose curve; in most records, active means well fitted curve in the direction sought with a large enough effect in the repeat runs; inconclusive means weak or mixed curves; inactive means no such curve, though single readings can be large; an effect the other way counts as inactive or inconclusive.

Columns and labels:
[1] = qHTS assay to identify small molecule agonists of the hypoxia (HIF-1) signaling pathway - cell viability counter screen (AID 1224844; calls by dose curve; further: nearly all actives have a fitted effect of over 50% in size; further: potency means the concentration at half of the fitted maximal effect)
Outline: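 ME-180 HRE-bla cells, 2,000/well, 0.5% dialyzed FBS; 5 hr settle, 17 hr compound at 37C/5% CO2; CCF4-AM reporter read first, then CellTiter-Glo luminescence after 30 min RT.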

[2] = qHTS assay to identify small molecule agonists of H2AX (AID 1224845; active means well fitted activation curve with a large enough effect in the signal ratio in the repeat runs, not every such curve was filed as active; the % refers to the signal ratio; further: potency means the concentration at half of the fitted maximal effect)
Outline: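 Phospho-H2AX Ser139 measured by HTRF (ex 320 nm; em 665 and 620 nm) after 24 hr antibody incubation. Compounds, 15 concentrations, 0.76% DMSO, were applied to CHO-K1 cells for 3hr at 37C before lysis.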

[3] = qHTS assay to identify small molecule agonists of the estrogen related receptor (ERR) signaling pathway from Tox21 library (AID 1224849; calls by dose curve; further: nearly all actives have a fitted effect of over 15% in size); conditions: ERR reporter cell line, ONE-Glo luciferase, 18 h; at 92.4 µM (top of the series) unless noted
Outline: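 ERR cells, 6 h pre-incubation 37 C/5% CO2; cpd in DMSO pinned; 18 h 37 C; ONE-Glo added, 30 min RT; luminescence read. Agonist mode, qHTS.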

[4] = qHTS RealTime-Glo MT Cell Viability Assay in HepG2 cells - 24 hour (AID 1224867); further: nearly all actives have a fitted effect of over 50% in size; further: potency means the concentration at half of the fitted maximal effect
Outline: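 Cells + NanoLuc/prosubstrate dispensed (600 cells/well) → 5 h at 37 C/5% CO2 → compounds in DMSO transferred → 40 h incubation at 37 C, luminescence read at 0, 8, 16, 24, 32, 40 h.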

[5] = qHTS RealTime-Glo MT Cell Viability Assay in HEK293 cells - 32 hour (AID 1224868); further: nearly all actives have a fitted effect of over 50% in size; further: potency means the concentration at half of the fitted maximal effect
Outline: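 Tox21 10K qHTS, HEK293, 600 cells/well, RealTime-Glo reagent co-dispensed with cells; 5 h preincubation, compound by pintool, 37 C, luminescence at 0–40 h.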

[6] = A CellTox Green Cytotoxicity Assay to monitor cytotoxicity in HEK293 cells - 0 hour (AID 1224869); further: nearly all actives have a fitted effect of over 50% in size
Outline: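 Nonlytic real-time cytotoxicity: HEK293 + CellTox Green reagent plated, 5 h preincubation, pintool compound addition (23 nL in DMSO), 37 C for 40 h, fluorescence measured at successive time points.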

[7] = qHTS RealTime-Glo MT Cell Viability Assay in HepG2 cells - 40 hour (AID 1224870); further: nearly all actives have a fitted effect of over 50% in size; further: potency means the concentration at half of the fitted maximal effect
Outline: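 Real-time viability: cells seeded at 600 per well together with NanoLuc and cell-permeant prosubstrate, compounds added after 5 h incubation. Luminescence tracked at 0, 8, 16, 24, 32 and 40 h of exposure.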

[8] = qHTS assay to identify small molecule antagonists of the estrogen related receptor (ERR) signaling pathway from Tox21 library (AID 1224848); further: nearly all actives have a fitted effect of over 50% in size; further: potency means the concentration at half of the fitted maximal effect
Outline: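 Antagonist-mode screen of the Tox21 10K library in an NTP-provided ERR reporter cell line; 18 h compound exposure at 37 C, luminescence measured with ONE-Glo.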

[9] = qHTS assay to identify small molecule agonists of H2AX - cell viability counter screen (AID 1224847; calls by dose curve; further: nearly all actives have a fitted effect of over 30% in size; further: potency means the concentration at half of the fitted maximal effect)
Outline: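 Wild-type CHO-K1 cells (10% FBS medium) were plated overnight at 37C, exposed to compounds at 15 concentrations for 3 hr at 37C (0.76% DMSO final), and viability was read as CellTiter-Glo luminescence after 30 min at room temperature.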

[10] = qHTS assay to identify small molecule agonists of the hypoxia (HIF-1) signaling pathway (AID 1224846; active means well fitted activation curve with a large enough effect in the signal ratio in the repeat runs, not every such curve was filed as active; the % refers to the signal ratio)
Outline: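 Cell line: CellSensor HRE-bla ME-180; 2,000 cells/well; 0.5% dialyzed FBS; 5 h preincubation; DMSO compound pin transfer; 17 h, 37C, 5% CO2; CCF4-AM added; bla FRET signal scored for activation.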
On the % scale 0 is the no-effect control and ±100 the full control effect.

Row | Structure (SMILES) | Potency [1] | Potency [2] | activity change, positive = activation [3] | Potency [4] | Potency [5] | Potency [6] | Potency [7] | Potency [8] | cytotoxicity [6] | Potency [9] | Potency [10]
1 | CCCCCCCCCCCCCCCCCC[N+](C)(C)Cc1ccccc1 | 24.8 µM (active) | inactive | -81% (inactive) | 49.5 µM (active) | 2.78 µM (active) | inactive | 22.1 µM (active) |  |  |  | 
2 | Cc1onc(-c2c(Cl)cccc2Cl)c1C(=O)N[C@@H]1C(=O)N2[C@@H]1SC(C)(C)[C@@H]2C(=O)O | inactive | inactive | -4.23% [at 42.5 µM] (inactive) | inactive | inactive | inactive | inactive | inactive |  |  | 
3 | C[C@@H](NCCCc1cccc(C(F)(F)F)c1)c1cccc2ccccc12 | 23.9 µM (active) | 49.2 µM (active) | -58.9% [at 42.5 µM] (inactive) | 16.9 µM (active) |  | inactive | 15.1 µM (active) | 26.6 µM (active) |  |  | 
4 | Cc1cccc(N(C)C(=S)Oc2ccc3c(c2)C2CCC3C2)c1 (stereo not given) | inactive | inactive |  | inactive | inactive | inactive | inactive | inactive |  |  | 
5 | CCOC(=O)O[C@H](C)OC(=O)c1ccc2c(c1)cc(C(=O)NC1CCN(C(C)C)CC1)n2Cc1cc(-c2ccc(Cl)s2)on1 | 28.9 µM (active) | 42 µM (active) |  | 11.5 µM (active) |  | inactive |  |  |  |  | 
6 | C[n+]1cc2c3c(ccc2c2ccc4cc5c(cc4c21)OCO5)OCO3 | 2.61 µM (active) | 0.956 µM (active) | -68.3% [at 19 µM] (inactive) | 0.827 µM (active) | 0.522 µM (active) |  |  |  | -9.5% [at 15.8 µM] (inactive) |  | 
7 | Cc1ccc2oc(CN(Cc3ccccc3)C(=O)Nc3c(F)cc(F)cc3F)c(-c3ccc(Cl)cc3)c2c1 | inactive | inactive | -42.4% (inactive) |  | inactive | inactive |  | 23.6 µM (active) |  |  | 
8 | CC(=O)SC[C@@H](Cc1ccccc1)C(=O)NCC(=O)OCc1ccccc1 | inactive | inactive |  | inactive | inactive | inactive | inactive |  |  | inactive | 
9 | COc1cc(-c2ccc(N=C=O)c(OC)c2)ccc1N=C=O | inactive | inactive |  | inactive | inactive | inactive | inactive | inactive |  |  | 
10 | COc1ccc(-c2ccc3cc(C(=O)O)ccc3c2)cc1C12CC3CC(CC(C3)C1)C2 | 13.4 µM (active) |  |  |  | 5.35 µM (active) | inactive |  |  |  | inactive | 
11 | Nc1ccc(N)c2ccccc12 | 24.5 µM (active) |  |  |  |  | inactive |  | 27.3 µM (active) |  | 101 µM (active) | 
12 | CCc1cc(Cc2cc(CC)c(N)c(CC)c2)cc(CC)c1N | inactive |  |  | inactive | 38.9 µM (active) | inactive | inactive |  |  | 89.8 µM (active) | inactive
13 | Cc1cc(O)c2ccccc2c1O | 13.4 µM (active) |  | -47.1% [at 42.5 µM] (inactive) | 13.4 µM (active) | 8.49 µM (active) | inactive | 13.4 µM (active) | 13.3 µM (active) |  | 5.52 µM (active) | 
14 | COc1cc(-c2nc(NC(=O)c3cc4cc(C)cc(C)c4n3CC(=O)O)sc2CCC2CCCCC2)c(OC)cc1Cl | 25.2 µM (active) |  | -61.8% (inactive) | 40 µM (active) | 25.2 µM (active) | inactive |  | 31.5 µM (active) |  |  | 
15 | Cc1cc(O)c(C(C)(C)C)cc1Sc1cc(C(C)(C)C)c(O)cc1C | 9.75 µM (active) |  |  | 43.6 µM (active) | 21.8 µM (active) | inactive |  | 13.7 µM (active) |  | 17.9 µM (active) | 
16 | Clc1ccc(C(Cn2ccnc2)OCc2ccc(Sc3ccccc3)cc2)c(Cl)c1 (stereo not given) | inactive |  |  | inactive | inactive | inactive | inactive |  |  | inactive | 
17 | NC(=O)C1(N2CCCCC2)CCN(CCCN2c3ccccc3CCc3ccc(Cl)cc32)CC1 | 21.3 µM (active) |  |  | 23.9 µM (active) | 21.3 µM (active) | inactive | 23.9 µM (active) |  |  | 55.2 µM (active) | 
18 | Clc1ccccc1C(c1ccccc1)(c1ccccc1)n1ccnc1 | 21.9 µM (active) |  |  | 21.9 µM (active) and inactive |  | inactive |  | 3.86 µM (active) and 11.9 µM (active) |  | 40.1 µM (active) and inactive | 
19 | CC(C)c1ccc2c(c1)CC[C@H]1[C@](C)(CN)CCC[C@]21C | 49 µM (active) |  | -75.7% (inactive) | 13.8 µM (active) | 11 µM (active) | inactive | 11 µM (active) | 68.6 µM (active) |  |  | 
20 | CC(=O)N1CCN(c2ccc(OC[C@H]3CO[C@](Cn4ccnc4)(c4ccc(Cl)cc4Cl)O3)cc2)CC1 | 49 µM (active) |  | -79.4% (inactive) | 49 µM (active) | 24.5 µM (active) | inactive |  | 12.2 µM (active) |  | 101 µM (active) | 
21 | Nc1cc(C(F)(F)F)ccc1S | inactive |  | -31.1% [at 42.5 µM] (inactive) | inactive | inactive | inactive | inactive |  |  | inactive | 
22 | CCCCCCCC[N+](CCCCCCCC)(CCCCCCCC)CCCCCCCC | 13.8 µM (active) |  | -81.8% (inactive) | 24.5 µM (active) | 6.15 µM (active) | inactive | 24.5 µM (active) | 0.768 µM (active) |  | 17.9 µM (active) | 
